From PubChem BioAssay AID1030 (National Center for Advancing Translational Sciences (NCATS), 2008)
The whole screen tested about 220,000 compounds, of which about 16,000 (7.3%) were called active. Entries that show only a call come without a potency. Inconclusive results (about 25%) are left out. Calls come from the whole dose curve; as a rule, active = well fitted inhibition curve with a large enough effect (not every such curve was filed as active); inconclusive = small, poorly fitted or top-dose-only effect, or another doubt; inactive = no such curve, though single readings can be large or run the other way. This excerpt belongs to a sample that is enriched for actives. Square brackets hold non-standard residues; d marks the D form. Peptide text beside a SMILES is read from it. ξ: configuration not given here. ξM = CSCCC(N)C(=O)O

These compounds were tested against Aldehyde dehydrogenase 1A1 (Homo sapiens) (UniProt P00352) (assay: qHTS Assay for Inhibitors of Aldehyde Dehydrogenase 1 (ALDH1A1)). Conditions: Purified ALDH1A1, NADH fluorescence, propionaldehyde substrate; series mostly up to 75.3 µM.
Sequence of Aldehyde dehydrogenase 1A1 (Homo sapiens) (P00352 whole entry, looked up): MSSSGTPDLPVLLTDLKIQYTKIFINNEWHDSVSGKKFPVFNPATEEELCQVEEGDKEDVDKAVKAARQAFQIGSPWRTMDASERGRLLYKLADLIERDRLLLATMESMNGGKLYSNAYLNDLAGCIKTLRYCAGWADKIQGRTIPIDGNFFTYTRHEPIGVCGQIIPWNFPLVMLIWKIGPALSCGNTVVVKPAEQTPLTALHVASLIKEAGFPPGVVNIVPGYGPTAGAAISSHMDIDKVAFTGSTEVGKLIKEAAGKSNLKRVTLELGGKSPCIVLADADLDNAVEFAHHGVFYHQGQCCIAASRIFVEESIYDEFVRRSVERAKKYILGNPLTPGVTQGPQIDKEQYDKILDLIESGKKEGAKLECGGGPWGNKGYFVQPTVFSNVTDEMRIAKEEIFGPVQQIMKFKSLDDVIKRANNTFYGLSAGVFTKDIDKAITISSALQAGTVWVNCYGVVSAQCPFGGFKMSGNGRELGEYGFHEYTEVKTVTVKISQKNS
Potency is the fitted concentration of half-maximal effect.

Structure (SMILES)	Potency
COc1ccc(C(CC(=O)Nc2ccc(C)cc2)NC(=O)C(F)(F)F)cc1 (centres undefined)	inactive
CCc1ccc(NC(=O)C(=O)N/N=C(\C)CC(=O)NCCOC)cc1	inactive
O=C(N/N=C/c1ccc(OCc2ccccc2)cc1)c1ccc(O)cc1	inactive
Cc1nnc(SC(C(=O)Nc2cc(Cl)cc(Cl)c2)c2ccccc2)[nH]c1=O (centres undefined)	inactive
CC(C)(C)OC(=O)NCCCC1=CC2=CC(=O)C(C)(OC(=O)c3ccco3)C(=O)C2=CO1 (centres undefined)	inactive
Cc1ccc(SCCC(=O)NCc2ccccn2)cc1	inactive
CCc1ccnc(NS(=O)(=O)c2ccc3c(c2)OCCO3)c1	inactive
OC(COc1ccc(CN2CCSCC2)cc1)CN1CCCCC1 (centres undefined)	inactive
CCN1CCN(C(c2cccnc2)c2cc(Cl)c3cccnc3c2O)CC1 (centres undefined)	1.78 µM (active)
COc1cc2c(cc1/C=C1/NC(=O)N(c3ccccc3)C1=O)OCO2	3.98 µM (active)
CC(C)CCC(C)NC(=O)c1ccc2nccnc2c1 (centres undefined)	20 µM (active)
CCOC(=O)c1sc(NC(=O)CCN2CCOCC2)c(C(=O)OCC)c1C	17.8 µM (active)
COc1cc(NC(=O)CN(C)S(=O)(=O)c2ccc3nc(C)sc3c2)cc(OC)c1	inactive
NC(=O)COC(=O)c1sc2cc(F)ccc2c1Cl	inactive
COc1ccc(C2OCC3(CO2)SC(=O)NC3=O)cc1OC (centres undefined)	inactive
CCCCNC(=O)C1CCC(CNS(=O)(=O)c2ccc(NC(C)=O)cc2)CC1 (centres undefined)	inactive
O=S(=O)(Nc1ccccn1)c1cccc(S(=O)(=O)c2ccc(Cl)cc2)c1	inactive
CCOc1cccc(/C(O)=C2/C(=O)C(=O)N(CCOC)C2c2ccncc2)c1 (centres undefined)	inactive
N#C/C=C(/c1ccc(F)cc1)N1CCOCC1	inactive
CCO[C@@H]1OC(C(=O)NCc2nc3ccccc3[nH]2)=C[C@H](C2CCCCC2)[C@H]1CCCO	inactive
O=C(CSc1nnc2ccc(-c3ccncc3)nn12)N1CCCCC1	inactive
COc1ccc(NS(=O)(=O)c2cc(NC(=O)CC(=O)c3ccc([N+](=O)[O-])cc3)ccc2C)cc1	inactive
CC(=O)c1c(C)[nH]c(C(=O)NCCCN2CCCC2)c1C	inactive

Structure (SMILES)	Potency
C=CCN1C(=O)C(O)(CC(=O)c2ccc(Cl)cc2)c2ccccc21 (centres undefined)	0.447 µM (active)
CCOC(=O)C1=C(C)NC(=S)NC1c1cccs1 (centres undefined)	3.16 µM (active)
CC(C)c1nccn1S(=O)(=O)c1cc([N+](=O)[O-])ccc1Cl	inactive
CC(=O)c1cc(C#N)c(N2CC(C)OC(C)C2)nc1C (centres undefined)	inactive
O=C(N/N=C/c1c(Cl)[nH]c2ccccc12)c1sc2ccccc2c1Cl	inactive
Cc1ccc(C(=O)Cc2nnc(C)s2)cc1	inactive
Cc1cc(C)nc(NC(=O)C(C)N2C(=O)c3ccccc3C2=O)n1 (centres undefined)	inactive
Cn1c2c(c(=O)n(C)c1=O)C1c3ccccc3OCC1C(C)(C)O2 (centres undefined)	28.2 µM (active)
O=C(Nc1ccc2c(c1)OCO2)c1sc2cc(Cl)ccc2c1Cl	inactive
C=CCOC(=O)NC(c1ccc(F)c(F)c1)C(C(=O)COC)C(=O)OC (centres undefined)	inactive
Cc1c(Cl)cccc1NC(=O)CSc1ccc(-c2cccnc2)nn1	inactive
Cc1ccccc1CCN(CC(=O)NC1CCCCC1)C(=O)c1csnn1	inactive
CCn1c(SCC(=O)Nc2ccc3c(c2)OCCO3)nc2c(c1=O)SC(C)C2 (centres undefined)	inactive
COC(=O)c1ccccc1NC(=S)NC(=O)c1ccccc1F	inactive
CC(C)(C)NC(=O)CSC(=Nc1ccccc1F)NC#N	1.26 µM (active)
CC(=O)N(CCCN(C)C)c1nc2ccc(C)cc2s1	inactive
CC(C)=CCN1CCN(Cc2ccc(Oc3ncccn3)cc2)CC1CCO (centres undefined)	inactive
CCOC(=O)c1c(-c2ccc(C)cc2C)csc1NC(=O)CSc1nnnn1C	inactive
O=C1OC(/C=C/c2ccccc2)=NC/1=C/c1ccco1	11.2 µM (active)
CN1CCCN(C(=O)C2CCCCC2)CC1	inactive
Cc1ccc2c(c1)N(C(=O)CCC(=O)N1CCc3ccccc3C1)CCO2	20 µM (active)
CC(CC(=O)O)C(=O)c1ccc(Cl)c([N+](=O)[O-])c1 (centres undefined)	inactive
COc1ccc(OCCCn2cccc2/C=C2/C(=N)N3OC(C)=CC3=NC2=O)cc1	inactive

Structure (SMILES)	Potency
CO/N=C/c1cn(-c2ccc(Cl)cc2)nn1	inactive
O=C(NCc1nnc(SCC(=O)N2CCCc3ccccc32)o1)c1ccccc1F	28.2 µM (active)
Cc1cc(C)n2nc(SCC(=O)NC(=O)NCc3ccco3)nc2n1	inactive
CC(C)(C)c1cc(CN2CCN(CCC#N)CC2)cc(C(C)(C)C)c1O	7.08 µM (active)
c1ccc2cc(OCCN3CCCC3)ccc2c1	inactive
COc1ccc(-c2[nH]ncc2CN(Cc2nccn2C)C(C)C)cc1F	inactive
O=C(CSc1ccc([N+](=O)[O-])cn1)Nc1ccc(N2CCOCC2)cc1	inactive
CCN(CC)P(=O)(/C(Cl)=C\Nc1c(C)n(C)n(-c2ccccc2)c1=O)N(CC)CC	17.8 µM (active)
CC(=O)NC(=S)NNC(=O)c1ccc(Br)cc1	11.2 µM (active)
COc1ccccc1OCCC(=O)OCC(=O)NCc1ccccc1	inactive
Cc1cc(C)cc(NC(=O)N(C)Cc2ccccc2)c1	inactive
Cc1ccccc1OC(=O)Cn1c(C(F)(F)F)nc2ccccc21	inactive
CC(C)n1c(-c2ccncc2)n[nH]c1=S	inactive
Cc1cccc(C(=O)NNC(=O)c2cccc([N+](=O)[O-])c2)c1	inactive
O=C(O)Cc1ccc(NC(=O)c2cccs2)cc1	inactive
CC1CCC(C(C)C)C(=O)/C1=C\c1ccc(NC(=O)CCC(=O)O)cc1 (centres undefined)	inactive
Cn1nnc(NC(=O)CSc2ncn[nH]2)n1	inactive
COC(=O)CNC(=O)C(CCSC)NC(C)=O (centres undefined) (Ac-[ξM]-Gly-OMe)	inactive
CC(C)C(=O)Nc1c(O)c2ccccc2[nH]c1=O	inactive
COC(=O)C1=C(C)NC(=O)CC1c1ccccc1OC (centres undefined)	inactive
CN1CCN(NC(=O)c2ccc(S(=O)(=O)N3CCCCCC3)cc2)CC1	inactive
C=CCOC(=O)C1=C[C@@H](c2ccccc2)C[C@@H](OCc2ccc(CO)cc2)O1	10 µM (active)
CC1(C)CCc2nc(SCc3ccccc3)c(C#N)cc2C1	inactive
